Test results as given in the supplement of paper PMC11732987, “Enantioselective OTUD7B fragment discovery through chemoproteomics screening and high-throughput optimisation” (Communications Chemistry, 2025).

Key:
Assay in all cases: log2 ratio of Biotin-Ahx-Ub-VS probe labelling (fragment/DMSO); higher = less target engagement (more negative = stronger competition), active = hit call of the paper (q ≤ 0.05, log2 ratio ≤ -1)
Settings in all cases: compound concentration: 200 uM; treatment time: 3 h
USP34 = USP34 (UniProt Q70CQ2)
Chain of USP34 (Q70CQ2 whole entry, the tested form may be a part): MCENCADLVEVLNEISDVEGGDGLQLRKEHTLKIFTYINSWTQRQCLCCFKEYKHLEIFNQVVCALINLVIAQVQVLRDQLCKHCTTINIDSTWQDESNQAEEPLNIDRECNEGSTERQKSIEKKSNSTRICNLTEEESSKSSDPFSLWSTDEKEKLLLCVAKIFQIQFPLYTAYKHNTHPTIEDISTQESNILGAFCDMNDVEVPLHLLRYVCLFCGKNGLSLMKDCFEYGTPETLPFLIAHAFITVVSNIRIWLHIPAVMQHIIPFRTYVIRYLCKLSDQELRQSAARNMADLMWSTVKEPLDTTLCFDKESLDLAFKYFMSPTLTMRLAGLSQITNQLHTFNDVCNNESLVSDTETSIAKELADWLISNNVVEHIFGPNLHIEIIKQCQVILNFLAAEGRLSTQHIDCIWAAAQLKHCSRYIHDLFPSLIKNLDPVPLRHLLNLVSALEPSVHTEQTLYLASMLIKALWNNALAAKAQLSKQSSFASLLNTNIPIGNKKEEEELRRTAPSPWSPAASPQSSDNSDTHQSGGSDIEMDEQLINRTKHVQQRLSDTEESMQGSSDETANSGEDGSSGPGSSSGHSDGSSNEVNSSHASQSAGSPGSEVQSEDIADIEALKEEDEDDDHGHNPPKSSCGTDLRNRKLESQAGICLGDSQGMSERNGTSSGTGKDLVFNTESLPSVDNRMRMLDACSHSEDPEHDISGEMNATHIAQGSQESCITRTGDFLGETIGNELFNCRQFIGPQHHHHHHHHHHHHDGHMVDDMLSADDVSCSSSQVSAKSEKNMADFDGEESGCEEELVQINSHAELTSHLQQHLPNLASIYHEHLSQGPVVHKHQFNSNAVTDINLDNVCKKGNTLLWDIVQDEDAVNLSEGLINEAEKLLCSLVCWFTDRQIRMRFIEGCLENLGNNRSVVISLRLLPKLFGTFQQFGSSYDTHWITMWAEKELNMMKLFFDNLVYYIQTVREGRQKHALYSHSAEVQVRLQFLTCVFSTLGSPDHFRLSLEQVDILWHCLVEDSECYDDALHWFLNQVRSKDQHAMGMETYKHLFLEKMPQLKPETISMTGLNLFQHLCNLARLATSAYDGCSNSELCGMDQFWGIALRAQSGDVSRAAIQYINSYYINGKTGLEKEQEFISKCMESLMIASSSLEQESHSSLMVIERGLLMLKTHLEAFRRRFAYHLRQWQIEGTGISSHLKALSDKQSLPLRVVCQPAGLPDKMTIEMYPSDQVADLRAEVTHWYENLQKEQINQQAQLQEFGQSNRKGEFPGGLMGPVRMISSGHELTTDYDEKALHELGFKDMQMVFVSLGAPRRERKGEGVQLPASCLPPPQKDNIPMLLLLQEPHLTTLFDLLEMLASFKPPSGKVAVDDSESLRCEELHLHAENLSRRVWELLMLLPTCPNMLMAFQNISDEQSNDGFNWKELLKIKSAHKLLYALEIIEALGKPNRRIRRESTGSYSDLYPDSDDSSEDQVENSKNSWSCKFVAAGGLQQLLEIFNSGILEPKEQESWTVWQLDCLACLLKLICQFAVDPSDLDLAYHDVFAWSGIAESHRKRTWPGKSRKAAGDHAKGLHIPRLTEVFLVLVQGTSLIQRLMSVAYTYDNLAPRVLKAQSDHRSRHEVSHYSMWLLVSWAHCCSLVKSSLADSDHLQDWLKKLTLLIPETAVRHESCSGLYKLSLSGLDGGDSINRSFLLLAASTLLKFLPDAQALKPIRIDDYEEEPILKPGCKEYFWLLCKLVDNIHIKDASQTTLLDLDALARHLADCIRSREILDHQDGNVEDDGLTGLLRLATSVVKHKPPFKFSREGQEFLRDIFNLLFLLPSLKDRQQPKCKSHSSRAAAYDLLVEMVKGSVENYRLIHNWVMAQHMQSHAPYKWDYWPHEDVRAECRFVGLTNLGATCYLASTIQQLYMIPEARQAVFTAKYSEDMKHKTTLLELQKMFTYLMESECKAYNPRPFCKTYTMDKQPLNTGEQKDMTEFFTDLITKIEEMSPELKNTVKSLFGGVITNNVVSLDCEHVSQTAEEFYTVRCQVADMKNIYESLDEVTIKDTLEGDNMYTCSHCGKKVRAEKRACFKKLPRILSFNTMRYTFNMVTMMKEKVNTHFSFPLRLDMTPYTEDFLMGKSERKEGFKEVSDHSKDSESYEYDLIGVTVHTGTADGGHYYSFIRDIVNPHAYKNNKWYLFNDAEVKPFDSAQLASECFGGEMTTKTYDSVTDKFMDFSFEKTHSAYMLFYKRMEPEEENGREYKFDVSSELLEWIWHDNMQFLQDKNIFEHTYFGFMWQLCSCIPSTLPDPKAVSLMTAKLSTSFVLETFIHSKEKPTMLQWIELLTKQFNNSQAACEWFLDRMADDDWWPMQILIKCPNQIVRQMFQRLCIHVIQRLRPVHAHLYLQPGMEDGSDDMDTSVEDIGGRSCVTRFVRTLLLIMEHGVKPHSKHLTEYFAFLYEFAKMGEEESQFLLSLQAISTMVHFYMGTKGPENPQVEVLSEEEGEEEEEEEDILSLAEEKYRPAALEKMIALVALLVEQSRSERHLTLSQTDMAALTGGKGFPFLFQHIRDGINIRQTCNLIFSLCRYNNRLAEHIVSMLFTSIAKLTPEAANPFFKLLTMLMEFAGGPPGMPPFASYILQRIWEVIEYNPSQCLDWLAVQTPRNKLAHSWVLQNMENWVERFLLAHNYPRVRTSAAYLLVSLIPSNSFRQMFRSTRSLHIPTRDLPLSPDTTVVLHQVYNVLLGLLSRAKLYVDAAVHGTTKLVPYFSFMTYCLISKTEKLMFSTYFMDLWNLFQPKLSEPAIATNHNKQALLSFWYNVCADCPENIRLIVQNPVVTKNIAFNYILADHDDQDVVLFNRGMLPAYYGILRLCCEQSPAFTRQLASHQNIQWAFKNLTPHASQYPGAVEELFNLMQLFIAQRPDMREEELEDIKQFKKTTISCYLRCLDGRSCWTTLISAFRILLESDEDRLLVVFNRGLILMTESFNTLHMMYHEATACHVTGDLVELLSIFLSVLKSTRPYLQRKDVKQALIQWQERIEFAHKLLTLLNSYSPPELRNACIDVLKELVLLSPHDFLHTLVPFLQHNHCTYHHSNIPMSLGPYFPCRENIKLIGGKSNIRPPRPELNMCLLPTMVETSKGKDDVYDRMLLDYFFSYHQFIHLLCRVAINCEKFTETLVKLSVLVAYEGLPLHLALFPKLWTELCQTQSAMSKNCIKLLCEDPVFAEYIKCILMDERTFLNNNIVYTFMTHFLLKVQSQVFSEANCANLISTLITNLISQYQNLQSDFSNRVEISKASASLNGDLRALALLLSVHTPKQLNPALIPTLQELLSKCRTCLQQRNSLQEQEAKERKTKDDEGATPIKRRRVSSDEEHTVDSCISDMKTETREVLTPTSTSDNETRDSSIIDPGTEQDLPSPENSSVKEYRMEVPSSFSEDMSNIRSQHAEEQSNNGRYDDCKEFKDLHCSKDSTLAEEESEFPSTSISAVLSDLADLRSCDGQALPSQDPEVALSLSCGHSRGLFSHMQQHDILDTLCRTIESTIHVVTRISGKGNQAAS
Method in brief: (§1)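 Triplicate samples of HEK293T lysate, 495 µg each, received fragment at 200 µM or vehicle for 3 h, followed by Biotin-Ahx-Ub-VS (0.5 µM final) for 1 h. After NeutrAvidin enrichment of labelled DUBs and LysC/trypsin digestion, peptides were run by diaPASEF LC-MS/MS. The values are average log2 fragment/vehicle ratios from global-median-normalised Spectronaut label-free quantities, tested by unpaired t-test on proteins having ≥2 unique peptides.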

USP36 = target: T1, USP36 (UniProt Q9P275)
T1 sequence (whole entry): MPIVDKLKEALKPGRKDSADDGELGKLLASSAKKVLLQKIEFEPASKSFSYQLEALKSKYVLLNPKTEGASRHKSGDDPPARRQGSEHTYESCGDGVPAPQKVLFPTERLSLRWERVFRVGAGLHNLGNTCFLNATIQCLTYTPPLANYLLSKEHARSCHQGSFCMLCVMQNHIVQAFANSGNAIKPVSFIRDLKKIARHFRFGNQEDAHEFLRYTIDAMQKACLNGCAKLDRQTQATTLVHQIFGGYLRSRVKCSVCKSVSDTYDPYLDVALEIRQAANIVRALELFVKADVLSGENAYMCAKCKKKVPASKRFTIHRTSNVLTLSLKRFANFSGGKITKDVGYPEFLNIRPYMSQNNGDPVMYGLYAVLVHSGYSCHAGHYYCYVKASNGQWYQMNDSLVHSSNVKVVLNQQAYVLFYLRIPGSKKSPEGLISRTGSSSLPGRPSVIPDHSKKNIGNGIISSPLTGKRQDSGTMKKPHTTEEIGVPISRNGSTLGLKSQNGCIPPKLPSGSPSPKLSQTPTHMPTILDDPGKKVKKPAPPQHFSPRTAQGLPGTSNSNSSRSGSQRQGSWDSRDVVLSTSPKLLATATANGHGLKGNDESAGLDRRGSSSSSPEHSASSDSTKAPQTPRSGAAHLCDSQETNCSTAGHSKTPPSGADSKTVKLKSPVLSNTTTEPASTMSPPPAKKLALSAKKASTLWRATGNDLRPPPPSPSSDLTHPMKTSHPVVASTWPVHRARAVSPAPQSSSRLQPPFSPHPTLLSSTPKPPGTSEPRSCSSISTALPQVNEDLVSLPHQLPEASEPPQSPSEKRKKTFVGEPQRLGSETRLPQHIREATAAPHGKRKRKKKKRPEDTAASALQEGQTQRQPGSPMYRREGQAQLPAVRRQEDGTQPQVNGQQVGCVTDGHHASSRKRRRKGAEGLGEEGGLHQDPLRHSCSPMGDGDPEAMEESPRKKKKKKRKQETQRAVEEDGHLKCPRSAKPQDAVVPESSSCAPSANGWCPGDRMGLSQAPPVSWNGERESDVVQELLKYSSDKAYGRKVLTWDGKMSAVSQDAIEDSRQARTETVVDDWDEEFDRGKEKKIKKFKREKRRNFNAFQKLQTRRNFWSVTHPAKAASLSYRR
Method in brief: as §1

USP38 = target: T2, USP38 (UniProt Q8NB14)
T2 sequence (whole entry): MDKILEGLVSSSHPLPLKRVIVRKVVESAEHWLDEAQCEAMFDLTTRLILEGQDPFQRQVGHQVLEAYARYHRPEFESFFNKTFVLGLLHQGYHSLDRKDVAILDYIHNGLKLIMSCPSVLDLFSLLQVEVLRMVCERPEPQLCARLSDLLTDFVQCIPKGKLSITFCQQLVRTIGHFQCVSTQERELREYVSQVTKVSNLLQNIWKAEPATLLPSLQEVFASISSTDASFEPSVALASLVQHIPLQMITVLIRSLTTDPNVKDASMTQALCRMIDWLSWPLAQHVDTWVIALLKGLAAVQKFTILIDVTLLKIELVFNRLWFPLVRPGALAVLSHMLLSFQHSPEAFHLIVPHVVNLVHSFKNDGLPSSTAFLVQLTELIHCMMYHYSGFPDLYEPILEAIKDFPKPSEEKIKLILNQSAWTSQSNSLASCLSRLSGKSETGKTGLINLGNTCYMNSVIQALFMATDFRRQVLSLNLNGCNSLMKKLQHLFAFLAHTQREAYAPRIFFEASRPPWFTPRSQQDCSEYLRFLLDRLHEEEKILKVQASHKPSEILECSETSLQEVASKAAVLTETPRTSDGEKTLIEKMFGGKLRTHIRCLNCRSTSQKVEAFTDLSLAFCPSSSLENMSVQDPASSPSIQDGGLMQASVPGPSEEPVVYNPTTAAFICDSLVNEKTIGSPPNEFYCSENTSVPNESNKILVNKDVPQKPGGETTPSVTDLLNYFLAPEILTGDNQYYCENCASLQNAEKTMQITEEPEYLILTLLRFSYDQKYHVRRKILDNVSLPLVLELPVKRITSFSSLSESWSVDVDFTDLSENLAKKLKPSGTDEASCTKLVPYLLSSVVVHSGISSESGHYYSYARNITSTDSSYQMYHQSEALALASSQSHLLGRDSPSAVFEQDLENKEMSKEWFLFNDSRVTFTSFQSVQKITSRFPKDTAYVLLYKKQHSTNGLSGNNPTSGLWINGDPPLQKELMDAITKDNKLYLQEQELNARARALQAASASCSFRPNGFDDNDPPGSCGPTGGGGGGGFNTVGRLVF
Method in brief: as §1

USP39 = target: T3, USP39 (UniProt Q53GS9)
T3 sequence (whole entry): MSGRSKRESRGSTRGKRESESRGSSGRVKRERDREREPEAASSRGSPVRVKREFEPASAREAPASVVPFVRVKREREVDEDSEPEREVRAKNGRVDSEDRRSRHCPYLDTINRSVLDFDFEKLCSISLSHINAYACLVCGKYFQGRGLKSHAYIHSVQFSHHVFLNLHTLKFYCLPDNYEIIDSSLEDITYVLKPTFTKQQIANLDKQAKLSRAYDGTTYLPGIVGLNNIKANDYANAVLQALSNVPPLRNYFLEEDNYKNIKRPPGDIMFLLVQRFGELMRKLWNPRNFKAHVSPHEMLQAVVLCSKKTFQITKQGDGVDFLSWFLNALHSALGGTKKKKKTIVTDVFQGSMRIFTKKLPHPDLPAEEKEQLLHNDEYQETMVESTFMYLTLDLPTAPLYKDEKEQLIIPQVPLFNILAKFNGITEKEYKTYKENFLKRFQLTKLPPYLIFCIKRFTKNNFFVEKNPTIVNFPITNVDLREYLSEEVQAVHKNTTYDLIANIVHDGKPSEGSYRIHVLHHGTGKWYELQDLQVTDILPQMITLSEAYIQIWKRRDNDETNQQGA
Method in brief: as §1

USP4 = target: T4, USP4 (UniProt Q13107)
T4 sequence (whole entry): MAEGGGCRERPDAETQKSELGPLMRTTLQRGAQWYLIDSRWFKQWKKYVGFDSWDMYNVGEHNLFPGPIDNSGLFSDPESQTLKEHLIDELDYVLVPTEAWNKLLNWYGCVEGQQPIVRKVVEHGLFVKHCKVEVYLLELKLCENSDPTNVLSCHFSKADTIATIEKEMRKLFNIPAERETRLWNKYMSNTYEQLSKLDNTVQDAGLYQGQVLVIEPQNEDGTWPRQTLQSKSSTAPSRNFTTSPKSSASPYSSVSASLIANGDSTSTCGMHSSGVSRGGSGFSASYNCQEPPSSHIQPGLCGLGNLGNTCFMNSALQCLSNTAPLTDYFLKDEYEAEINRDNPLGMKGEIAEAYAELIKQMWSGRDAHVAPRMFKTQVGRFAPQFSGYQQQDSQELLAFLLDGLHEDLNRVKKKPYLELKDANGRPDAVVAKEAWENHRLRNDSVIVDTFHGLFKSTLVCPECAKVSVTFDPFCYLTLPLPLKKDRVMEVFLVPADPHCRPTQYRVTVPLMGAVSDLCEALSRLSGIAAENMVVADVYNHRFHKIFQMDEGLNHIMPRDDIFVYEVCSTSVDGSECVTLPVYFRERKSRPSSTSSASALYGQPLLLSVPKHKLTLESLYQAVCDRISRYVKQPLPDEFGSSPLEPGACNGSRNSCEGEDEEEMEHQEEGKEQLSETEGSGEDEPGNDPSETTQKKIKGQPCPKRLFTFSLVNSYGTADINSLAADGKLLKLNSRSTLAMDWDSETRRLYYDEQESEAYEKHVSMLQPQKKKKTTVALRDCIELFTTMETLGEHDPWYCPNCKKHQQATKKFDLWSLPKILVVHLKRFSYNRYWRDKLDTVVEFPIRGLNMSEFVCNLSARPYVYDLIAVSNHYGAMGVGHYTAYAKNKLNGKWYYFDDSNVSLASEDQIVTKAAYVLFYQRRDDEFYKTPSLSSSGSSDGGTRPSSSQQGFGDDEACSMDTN
Method in brief: as §1

Measured: log2 ratio of Biotin-Ahx-Ub-VS probe labelling

O=C(CCl)N1CCc2sccc2C1
inactive: USP34 -0.165 | USP36 -0.212 | USP38 -0.305 | USP39 0.0206 | USP4 -0.861
